The source made the active and inactive calls.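 How the source made its calls: active means compounds that bring Gaucher patient macrophage uptake of dying cells up to about normal macrophage levels; inactive means the rest.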
Assay: Extended Characterization of Activators of N370S glucocerebrosidase as a Potential Chaperone Treatment of Gaucher Disease: Efferocytosis Index
Conditions: Gaucher patient macrophages, apoptotic Jurkat efferocytosis imaging
Excerpt: Glucocerebrosidase (GCase) catalyzes the hydrolysis of beta-glucocerebroside (GC) to glucose and ceramide in lysosomes. Mutations in the glucocerebrosidase gene result in Gaucher disease, an autosomal recessive lysosomal storage disorder. Many of the mutations encountered in patients with Gaucher disease are missense alterations that may cause misfolding, decreased stability and/or mistrafficking of this lysosomal protein. […] These inhibitors include iminosugar analogs and other inhibitors that were discovered as part of previous work. However, the enhancement of enzyme activity by the chaperone action of an enzyme inhibitor must be balanced against the direct inhibition of the enzyme. […] In this extended characterization of our probe, we have further characterized the activity of probes in relevant models of Gaucher disease. This assay examine efferocytosis in patient-derived macrophages following compound incubation. NIH Chemical Genomics Center [NCGC] NIH Molecular Libraries Probe Production Centers Network [MLPCN] MLPCN Grant: MH086442 Assay Submitter (PI): Ellen Sidransky, NHGRI
Jurkat T-cells were stained with green cell tracker (Molecular Probes), and apoptosis was induced using UVB radiation for 2 min (BioRad). […] The number of T-cells taken up by macrophages was counted and normalized to the number of cells per field.

Row | Compound | outcome
1 | C#Cc1ccc(NC(=O)c2cnn3c(C)cc(C)nc23)cc1 | active; similar to control

Reference: PubChem BioAssay AID652100 (National Center for Advancing Translational Sciences (NCATS), 2013)
